# Records with an inconclusive call do not appear. Where a call stands in place of a potency, no number is given. The source made the active and inactive calls. Unless noted, calls follow the shape of the dose curve; as a rule, active = well fitted curve in the direction sought with a large enough effect in the repeat runs; inconclusive = weak or mixed curves; inactive = no such curve, though single readings can be large; an effect the other way counts as inactive or inconclusive.
# Legend:
# [1] = qHTS assay for small molecules that induce genotoxicity in human embryonic kidney cells expressing luciferase-tagged ATAD5 (AID 651632); also: nearly all actives have a fitted effect of over 15% in size; also: potency is read from the fitted curve at half-maximal effect
# Outline: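 HEK293T cells carrying luciferase-tagged ATAD5 were given compound or DMSO vehicle and incubated 16 hr at 37C, 5% CO2. Luciferase activity was read after 30 min at room temperature with Amplite; a rise signals genotoxic stress.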
# [2] = qHTS assay to test for compound auto fluorescence at 590 nm (red) in HepG2 cells (AID 720674)
# Outline: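 Rose Bengal sodium served as the red fluorophore standard. HepG2 monolayers (overnight attachment, MEM with 10% FBS) were exposed to test compounds for 1 hr at 37 C and read at Ex 540/Em 590 nm.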
# [3] = qHTS assay to test for compound auto fluorescence at 460 nm (blue) in HEK293 cells (AID 720678)
# Outline: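 After cell attachment (4-5 hr, 37C), compounds were pinned onto HEK293 monolayers in 10% dialyzed FBS medium. The blue channel (405/460 nm) was read following overnight culture. Equivalency was calculated against triamterene.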
# [4] = qHTS assay to test for compound auto fluorescence at 590 nm (red) in HEK293 cells (AID 720679)
# Outline: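 Plates of HEK293 cells (10% dialyzed FBS) are treated with 23 nL compound or DMSO vehicle after a 4-5 hr attachment period, incubated overnight at 37C, and read for red fluorescence at 540/590nm.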
# [5] = qHTS assay for small molecules that induce genotoxicity in human embryonic kidney cells expressing luciferase-tagged ATAD5 - cell viability (AID 651634; calls by dose curve; also: nearly all actives have a fitted effect of over 25% in size; also: potency is read from the fitted curve at half-maximal effect)
# Outline: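 HEK293T cells carrying luciferase-tagged ATAD5, 2,000 cells/well, exposed to compound for 15.5 hr at 37C. Viability read as live-cell protease activity by CellTiter-Fluor fluorescence after 30 min at 37C.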
# [6] = qHTS assay for small molecule disruptors of the mitochondrial membrane potential - cell viability (AID 720634; calls by dose curve; also: nearly all actives have a fitted effect of over 20% in size; also: potency is read from the fitted curve at half-maximal effect)
# Outline: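 HepG2 cells, 2,000 per well, attached overnight, then treated 1 hr at 37 C, 5% CO2. Viability read as ATP by CellTiter-Glo luminescence after 30 min at room temperature. Read in the same wells as the m-MPI membrane-potential dye assay.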
# [7] = qHTS assay for small molecule disruptors of the mitochondrial membrane potential (AID 720635); also: potency is read from the fitted curve at half-maximal effect
# Outline: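 HepG2 cells (2,000/well) attached overnight at 37C, then took compound for 1 hr at 37C, 5% CO2. Mito-MPS dye was added for 30 min; fluorescence was read at 490/535 nm (monomers) and 540/590 nm (aggregates).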
# [8] = qHTS assay to test for compound auto fluorescence at 535 nm (green) in HepG2 cells (AID 720675); also: potency is read from the fitted curve at half-maximal effect
# [9] = qHTS assay for small molecule agonists of the p53 signaling pathway - cell viability (AID 651633; calls by dose curve; also: potency is read from the fitted curve at half-maximal effect; nearly all actives have a fitted effect of over 30% in size)
# Outline: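 p53RE-bla cells, seeded at 4,000 per well and rested 5 h at 37 C/5% CO2, received compounds in DMSO for 16 h at 37 C. CellTiter-Glo was then added, and luminescence was read after 30 min at room temperature to gauge cytotoxicity.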
SMILES,Potency [1],outcome [2],Potency [3],outcome [4],Potency [5],Potency [6],Potency [7],Potency [8],Potency [9]
CN1CCN(CCCN2c3ccccc3Sc3ccc(Cl)cc32)CC1,inactive,inactive,inactive,inactive,,,,,
CS(=O)(=O)c1ccc([C@@H](O)[C@@H](COC(=O)CN)NC(=O)C(Cl)Cl)cc1,inactive,inactive,inactive,inactive,inactive,inactive,inactive,,
COc1ccc2ccccc2c1,,inactive,,inactive,,,,inactive,
COc1cccc(-c2ccc(/C=C\CN3CCCCCC3)cc2Cl)c1,inactive,inactive,inactive,inactive,inactive,inactive,,inactive,
C=CC(N)CCC(=O)O (configuration not stated),inactive,inactive,inactive,inactive,inactive,inactive,,inactive,
CC(=O)[C@]1(O)Cc2c(O)c3c(c(O)c2[C@@H](O[C@H]2C[C@H](N)[C@H](O)[C@H](C)O2)C1)C(=O)c1ccccc1C3=O,0.841 µM (active),inactive,inactive,inactive,,inactive,5.55 µM (active),12.6 µM (active),
CN1CCN(c2ccccc2/C=C2\SCCN(c3ccc(Cl)c(Cl)c3)C2=O)CC1,inactive,inactive,inactive,inactive,inactive,,,inactive,
CC1=C(/C=C/C(C)=C/C=C/C(C)=C\C(=O)O)C(C)(C)CCC1,inactive,inactive,inactive,inactive,,inactive,61.3 µM (active),inactive,
O=C1OC(O)C(C(Cl)Cl)=C1Cl (configuration not stated),,inactive,inactive,inactive,,,63 µM (active),inactive,15.8 µM (active)
CC(Cc1ccc(O)c(O)c1)C(C)Cc1ccc(O)c(O)c1 (configuration not stated),inactive,inactive,inactive,inactive,,inactive,13.7 µM (active),inactive,
CS(=O)(=O)c1ccc([C@@H](CC2CCCC2)C(=O)Nc2cnccn2)cc1Cl,,inactive,inactive,inactive,,34.4 µM (active),61.1 µM (active),inactive,
CC(C)(Oc1ccc(C2CCCc3ccccc32)cc1)C(=O)O (configuration not stated),inactive,inactive,inactive,,inactive,inactive,inactive,inactive,
CCCCCCCC1CCC(=O)O1 (configuration not stated),,inactive,inactive,inactive,,,,inactive,
CC(=O)N(C)C,,inactive,inactive,inactive,,,,inactive,
CN1CCN(CCCN2c3ccccc3Sc3ccc(C(F)(F)F)cc32)CC1,inactive,inactive,inactive,inactive,,,,inactive,
Clc1nc(C(Cl)(Cl)Cl)c(Cl)c(Cl)c1Cl,,inactive,inactive,inactive,48.6 µM (active),inactive,,inactive,61.1 µM (active)
Nc1c(CC(=O)O)cccc1C(=O)c1ccccc1,inactive,inactive,inactive,inactive,inactive,,inactive,,
CC(=O)OCC(=O)[C@@]1(O)CC[C@H]2[C@@H]3C[C@H](C)C4=CC(=O)C=C[C@]4(C)[C@H]3[C@@H](O)C[C@@]21C,inactive,inactive,,inactive,inactive,inactive,,inactive,
CCCCCCCC/C=C\CCCCCCCC(=O)N(CCO)CCO,inactive,inactive,inactive,inactive,inactive,inactive,,,
